In PubChem BioAssay (NCI):
This is part of a sample that, as a whole, favours compounds with a hit. Of some 79,000 tested, about 15% had one in any assay. Active and inactive are the calls of the source. Cut-off read from the data, not from the text of the source: active = growth inhibition above about 70%; inactive = the rest.

Legend:
[1] = NCI Yeast Anticancer Drug Screen. Data for the rad50 strain (AID 155);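 note: 0% = growth of vehicle-only cultures of the same strain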; details: S. cerevisiae rad50 strain growth inhibition; at 50.0 µM; active compounds read high
Procedure, shortened: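 Vehicle-treated cultures provide the reference for the growth inhibition reported for compound-exposed, repair-deficient yeast.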

[2] = NCI Yeast Anticancer Drug Screen. Data for the mec2-1 strain (AID 157); details: S. cerevisiae mec2-1 strain, at 50.0 µM, active compounds read high
Procedure, shortened: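 Test agents were screened against the mec2-1 yeast strain, with defined DNA repair or cell cycle alteration. Growth was scored as inhibition against vehicle-only controls.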

[3] = NCI Yeast Anticancer Drug Screen. Data for the sgs1 mgt1 strain (AID 161);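 note: 0% = growth of cultures given vehicle only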; details: S. cerevisiae sgs1 mgt1 strain, at 50.0 µM, active compounds read high
Procedure, shortened: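 Inhibition of yeast growth, normalised to vehicle-treated controls, is reported for a strain bearing genetic alterations in DNA damage repair.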

[4] = NCI Yeast Anticancer Drug Screen. Data for the cln2 rad14 strain (AID 165);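 note: 0% = growth equal to vehicle treated cultures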; details: S. cerevisiae cln2 rad14 strain, at 50.0 µM, active compounds read high
Procedure, shortened: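 Growth of compound-exposed yeast (cln2 rad14 genotype) measured and expressed as inhibition relative to vehicle.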

[5] = NCI Yeast Anticancer Drug Screen. Data for the bub3 strain (AID 167); details: S. cerevisiae bub3 mutant strain, at 50.0 µM, active compounds read high
Procedure, shortened: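 Mutant yeast screening strain plus compound; vehicle-treated cultures serve as the 0% inhibition reference.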

[6] = NCI Yeast Anticancer Drug Screen. Data for the mlh1 rad18 strain (AID 175); details: S. cerevisiae mlh1 rad18 strain growth inhibition; at 50.0 µM; active compounds read high
Procedure, shortened: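 In this whole-cell yeast screen, a strain with altered DNA damage repair is challenged with compound, and its growth is measured against matched vehicle-treated controls.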

Measured: growth inhibition

O=P12N(CCN1c1ccccc1)CCN2c1ccccc1
inactive: [1] -26.4% | [2] -34.1% | [3] -13.8% | [4] 19.6% | [5] 10.2% | [6] -25.5%

CCN(CC)CCOCCN(CC)CC
inactive: [1] 4.15% | [2] -2.2% | [3] -5.25% | [4] -44.8% | [5] 0.1% | [6] 9.55%

CCCCn1c2nc(=O)n(C)c(=O)c-2cc2ccccc21
inactive: [1] 29% | [2] 16.7% | [3] 22.6% | [4] -25.4% | [5] 17.8% | [6] 34.7%

O=C1CCCC2=C1C(c1ccccc1)/C(=N/O)O2 (stereo not drawn)
inactive: [1] 14.6% | [2] -11.2% | [3] -4.45% | [4] -12.1% | [5] 8% | [6] 16.1%

CCCCC(O)(CCCC)CC(C)(C)C
inactive: [1] -3.3% | [2] 1.6% | [3] -9% | [4] 18.7% | [5] 2.65% | [6] -1.35%

CCOC(=O)/C=C/C(=O)N1CCN(C(=O)/C=C/C(=O)OCC)C(C)C1 (stereo not drawn)
inactive: [1] -3.3% | [2] -40.8% | [3] -6.7% | [4] 4.25% | [5] -41.5% | [6] -15.9%

O=C(CCc1ccc(O)c(O)c1)NCCc1cc(O)cc(OCc2ccccc2)c1
inactive: [1] 9.45% | [2] -6.65% | [3] -10.6% | [4] -19.1% | [5] -44.3% | [6] -73.5%

CCCCC1C(=O)N=C2C=CC=CN2C1=O (stereo not drawn)
inactive: [1] -2.15% | [2] -16.9% | [3] -5.75% | [4] 3.5% | [5] -24.2% | [6] -7.4%

C=CCn1c(=O)cc[nH]c1=S
inactive: [1] -11.6% | [2] -13.2% | [3] -24.7% | [4] 3.4% | [5] -1.05% | [6] -21.2%

Cc1ccc(C(=O)O)c(=O)[nH]1
inactive: [1] 3.65% | [2] -26.1% | [3] 5.3% | [4] 2.05% | [5] 7.3% | [6] -2%

Cc1c(Cl)cccc1NC(=O)Oc1ccc(Cl)cc1
inactive: [1] 1.75% | [2] -2.75% | [3] -5.6% | [4] -7.45% | [5] -9.7% | [6] -4.05%

CC(C)NC(=O)OCc1c(COC(=O)NC(C)C)c(Sc2ccccc2)n2c1CCC2
inactive: [1] 6.6% | [2] -17.1% | [3] 1.85% | [4] -27.6% | [5] 9.1% | [6] 16.2%

Cc1ccc(OCC2OC(n3cnc4c(Cl)nc(N)nc43)CC2Oc2ccc(C)cc2)cc1 (stereo not drawn)
inactive: [1] 2.3% | [2] -11% | [3] 13.4% | [4] 14.6% | [5] 2.4% | [6] -13.2%

CN(C)C1C(CO)OC(n2cnc3c(N)ncnc32)C1O (stereo not drawn)
inactive: [1] 21.2% | [2] 12.8% | [3] -19.4% | [4] 22% | [5] -11.8% | [6] -82.2%

Cc1ccc2c(Nc3ccc(NS(C)(=O)=O)cc3C)c3ccccc3nc2c1
inactive: [1] 42.4% | [2] -27.4% | [3] 6.2% | [4] 4.2% | [5] 4.25% | [6] -23.5%

CC(C)C(C)(C(N)=O)C(C)C
inactive: [1] 14.3% | [2] 17.4% | [3] 10.2% | [4] 17.9% | [5] -1.25% | [6] -1.4%

COc1ccc(C(C)(C)c2ccccc2)cc1
inactive: [1] -20.1% | [2] -45.1% | [3] -13.4% | [4] -19.9% | [5] -24.6% | [6] -18.6%

COc1c2c(c(Cc3c4c(c(OC)c5c3OCO5)OC(C)C4)c3c1OCO3)CC(C)O2 (stereo not drawn)
inactive: [1] 24.1% | [2] 2.35% | [3] 5.65% | [4] 6.05% | [5] -10.1% | [6] -7.3%

NC(=O)c1ccc(S(=O)(=NS(=O)(=O)c2ccccc2)c2ccc(C(N)=O)cc2)cc1
inactive: [1] 4.2% | [2] -8.4% | [3] -11.8% | [4] -62.8% | [5] -25.6% | [6] -1.6%

CCN1CCCCC(=N\O)/C(=N/O)CCCC1
inactive: [1] -12.8% | [2] -12.2% | [3] -20.1% | [4] -4.2% | [5] -51.6% | [6] -11.8%

CCOC(=O)C(Cc1ccccc1Cl)(NC(C)=O)C(=O)OCC
inactive: [1] 2.1% | [2] -7.95% | [3] -0.35% | [4] -10.2% | [5] 11.8% | [6] -20.1%

O=C(NC(=O)C(F)(F)F)Nc1cccc(C(F)(F)F)c1
inactive: [1] 15.6% | [2] 1.1% | [3] -14.1% | [4] -4.85% | [5] -8.25% | [6] 2.9%

CC1=C(CCC(C)N)C(C)(C)CCC1 (stereo not drawn)
inactive: [1] 29% | [2] 14.7% | [3] 28% | [4] 7.75% | [5] 11.4% | [6] 12.8%

COc1ccc(C(=O)/C=C/c2ccc(OC)c(OC)c2OC)c(O)c1
inactive: [1] 17.6% | [2] 1.4% | [3] -8.55% | [4] -18.5% | [5] 16.6% | [6] 14.7%

CC(C)NC(=O)C(C(C)C)C(C)(C)C (stereo not drawn)
inactive: [1] -2.95% | [2] 5.25% | [3] 1.35% | [4] 12.1% | [5] 9.2% | [6] -2.15%

CSc1nc2ncnc(N(C)C)c2[nH]1
inactive: [1] 1.1% | [2] -11.8% | [3] -8.5% | [4] 2.45% | [5] -7.4% | [6] -16.5%

CCOC(=O)C(Cc1ccccc1)NC(=O)c1[nH]cnc1/N=N/N(C)C (stereo not drawn)
inactive: [1] 44% | [2] -44% | [3] -29.4% | [4] -2.05% | [5] 2.8% | [6] -22.3%

Nc1cc(F)cc(C(F)(F)F)c1F
inactive: [1] 13.5% | [2] -32.3% | [3] -4.3% | [4] -12.2% | [5] -5.35% | [6] 18.6%

Cc1oc2nc(N(C)C)nc(NN)c2c1C
inactive: [1] 10.1% | [2] 5.55% | [3] -4.55% | [4] -0.75% | [5] 10.2% | [6] -13.8%

COc1cc(Br)c(CC2c3cc(OC)c(OC)cc3CCN2C)cc1OC (stereo not drawn)
inactive: [1] -17% | [2] -25.4% | [3] -9.75% | [4] 3.2% | [5] -7.95% | [6] -13.4%

Fc1cccc(C2SCc3nc4cc5ccccc5cc4n32)c1 (stereo not drawn)
inactive: [1] -21.8% | [2] -1.25% | [3] 8.8% | [4] -0.45% | [5] -19.7% | [6] -9.65%

COC(=O)C(=O)Cc1cccc(OC(C)=O)c1C(=O)OC
inactive: [1] 8.55% | [2] 6.4% | [3] 6.6% | [4] -94% | [5] 9.35% | [6] 2.6%

CCOC(=O)C(OC(C)=O)(C(=O)OCC)C(O)c1cccnc1 (stereo not drawn)
inactive: [1] 15.1% | [2] -2.25% | [3] 16.3% | [4] -37.5% | [5] 8% | [6] -1.05%

CNC(=O)C(c1ccccc1)C(O)c1ccccc1 (stereo not drawn)
inactive: [1] 10.8% | [2] -3.7% | [3] -11.4% | [4] 10.4% | [5] -0.15% | [6] -10.5%

O=C(Nc1ccc(Cl)c(Cl)c1)Oc1ccc(-c2ccccc2)cc1
active: [1] 73.2% | [2] 88% | [3] 93.2% | [5] 87.5% | [6] 95.7%
inactive: [4] 43.6%

c1ccnnc1
inactive: [1] 15.9% | [2] -29% | [3] 4.8% | [4] -10.2% | [5] -0.4% | [6] 4.25%

NCCCC(N)C(=O)O (stereo not drawn)
inactive: [1] -16.9% | [2] -17.4% | [3] -33.5% | [4] -12.7% | [5] -42.6% | [6] -19.7%

O=c1cc(-c2ccccc2)[nH]c2ccc(N3CCOCC3)cc12
inactive: [1] -37.7% | [2] 0.25% | [3] -41.6% | [4] -18.9% | [5] -15.8% | [6] -31.4%
